# PubChem BioAssay (EPA / NIEHS)
# Results filed as inconclusive are left out. Activity calls are given as the source filed them. How the source made its calls: active means hit-call score of the fitted dose curve at least 0.9, where 1 is the maximum; inconclusive means response in the unintended direction; inactive means score below 0.9.
# Experiments:
# [1] = target: Beta-2 adrenergic receptor (Homo sapiens) (UniProt P07550); assay: NVS_GPCR_hAdrb2: NovaScreen (NVS) G Protein-Coupled Receptor Assay for human Adrenergic, Beta 2 Receptor (Adrb2) (AID 2283261)
# How it was run: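 Compounds screened in duplicate at 25 uM, then actives in concentration series. Human beta-2 receptor from CHO material, cell-free; radioligand displacement after 1 h measured by filtration and scintillation against DMSO baseline.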
# [2] = target: human Adrenergic, Beta 3 Receptor (Adrb3), ADRB3 (gene 155) (UniProt P13945); assay: NVS_GPCR_hAdrb3: NovaScreen (NVS) G Protein-Coupled Receptor Assay for human Adrenergic, Beta 3 Receptor (Adrb3) (AID 2283262)
# How it was run: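 A cell-free filter binding assay read by scintillation counting, with displacement of a specific radioligand measured after 1 hour. The receptor source was SK-N-MC extracts (cells pretreated with isoproterenol and 8-bromo-cAMP). Compounds were first tested at 25 uM in duplicate and then in concentration series.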
# [3] = target: human Dopamine Receptor D2 (DRD2), DRD2 (gene 1813) (UniProt P14416); assay: NVS_GPCR_hDRD2s: NovaScreen (NVS) G Protein-Coupled Receptor Assay for human Dopamine Receptor D2 (DRD2) (AID 2283266)
# How it was run: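 Test compound (25 uM, duplicate in the primary screen; concentration series at follow-up) competed with radioligand for human DRD2 in CHO-derived membrane protein. Filter-based scintillation counting was done 1.5 hours after dosing, with loss of signal analysed against DMSO.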
# [4] = target: D(1A) dopamine receptor (Homo sapiens) (UniProt P21728); assay: NVS_GPCR_hDRD1: NovaScreen (NVS) G Protein-Coupled Receptor Assay for human Dopamine Receptor D1 (DRD1) (AID 2283269)
# How it was run: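 Cell-free competition with radioligand, filter-trapped and scintillation-counted 1 h post-dose, using HEK293-derived human D1 preparation. Duplicate single-point testing at 25 uM first, then concentration series for actives; DMSO served as baseline, loss-of-signal scored.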
# [5] = target: Muscarinic acetylcholine receptor M3 (Homo sapiens) (UniProt P20309); assay: NVS_GPCR_hM3: NovaScreen (NVS) G Protein-Coupled Receptor Assay for human Muscarinic, M3 Receptor (AID 2283272)
# How it was run: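 Radioligand displacement binding on human M3 receptor in CHO-derived membranes, 1 h incubation, filter-based scintillation counting. Primary screen in duplicate at 25 uM; actives followed up in concentration series; loss of signal versus DMSO.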
# [6] = target: human Muscarinic, M4 Receptor, CHRM4 (gene 1132) (UniProt P08173); assay: NVS_GPCR_hM4: NovaScreen (NVS) G Protein-Coupled Receptor Assay for human Muscarinic, M4 Receptor (AID 2283274)
# How it was run: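 Filter-based scintillation counting of radioligand bound to CHO-expressed human M4 preparations after 1 h; loss of signal fitted versus DMSO. Initial duplicate testing at 25 uM, concentration-response follow-up for actives.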
# [7] = target: Muscarinic acetylcholine receptor M5 (Homo sapiens) (UniProt P08912); assay: NVS_GPCR_hM5: NovaScreen (NVS) G Protein-Coupled Receptor Assay for human Muscarinic, M5 Receptor (AID 2283275)
# How it was run: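 Chemicals passing a primary duplicate screen at 25 uM were run as singleton concentration series, maximum 50 uM. Displacement of a specific radioligand from CHO-extracted receptor was read by filter scintillation after 1 h, relative to DMSO.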
# [8] = target: human Neurokinin, NK2 Receptor, TACR2 (gene 6865) (UniProt P21452); assay: NVS_GPCR_hNK2: NovaScreen (NVS) G Protein-Coupled Receptor Assay for human Neurokinin, NK2 Receptor (AID 2283278);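 further: actives reduce bound radioligand signal relative to DMSO baseline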
# How it was run: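 Cell-free radioligand binding using receptor protein extracted from CHO cells; readings taken 4 hours after chemical dosing by filter-based scintillation counting. Primary screen ran single concentration (25 uM) in duplicate; actives followed up in concentration series, loss-of-signal versus DMSO baseline.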
# [9] = target: human Neurotensin Receptor (NTS), NTSR1 (gene 4923) (UniProt P30989); assay: NVS_GPCR_hNTS: NovaScreen (NVS) G Protein-Coupled Receptor Assay for human Neurotensin Receptor (NTS) (AID 2283279)
# How it was run: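 Compounds competed with a radiolabelled ligand for binding to CHO-derived human neurotensin receptor; bound signal counted after filtration, 1 h. Screened first at a single concentration of 25 uM in duplicate, then concentration series to 50 uM maximum for actives.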
# [10] = target: human Endothelin Receptor Type B (ETB), EDNRB (gene 1910) (UniProt P24530); assay: NVS_GPCR_hETB: NovaScreen (NVS) G Protein-Coupled Receptor Assay for human Endothelin Receptor Type B (ETB) (AID 2283267)
# How it was run: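 Filter-based scintillation readout of radioligand displacement, 4 h, using membranes from human astrocytoma cells. Actives from a 25 uM duplicate screen were retested in concentration-response (top 50 uM) relative to DMSO baseline.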
# [11] = target: human Endothelin Receptor Type A (ETA), EDNRA (gene 1909) (UniProt P25101); assay: NVS_GPCR_hETA: NovaScreen (NVS) G Protein-Coupled Receptor Assay for human Endothelin Receptor Type A (ETA) (AID 2283265)
# How it was run: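 Binding of radioligand to membrane protein extracted from SH-SY5Y cells was read by filtration and scintillation after 3 h. Compounds were screened at 25 uM in duplicate, with hits followed up in singleton concentration series to 50 uM.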
# [12] = target: human Adrenergic, Alpha 2c Receptor (Adra2C), ADRA2C (gene 152) (UniProt P18825); assay: NVS_GPCR_hAdra2C: NovaScreen (NVS) G Protein-Coupled Receptor Assay for human Adrenergic, Alpha 2c Receptor (Adra2C) (AID 2283259)
# How it was run: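 Screened first in duplicate at 25 uM, with actives then run as concentration series. Membranes from Sf9 cells were exposed for 1 h, and displacement of radioligand was counted after filtration, using DMSO as baseline.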
# [13] = target: human Dopamine Receptor D4.4 (DRD4.4), DRD4 (gene 1815) (UniProt P21917); assay: NVS_GPCR_hDRD4.4: NovaScreen (NVS) G Protein-Coupled Receptor Assay for human Dopamine Receptor D4.4 (DRD4.4) (AID 2283264)
# How it was run: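 Filter-binding assay with a tritiated or iodinated ligand, cell-free receptor prepared from CHO, 1 hour. Loss of bound radioactivity versus DMSO; single 25 uM duplicate screen, then concentration-response for actives.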
# [14] = target: Muscarinic acetylcholine receptor M2 (Homo sapiens) (UniProt P08172); assay: NVS_GPCR_hM2: NovaScreen (NVS) G Protein-Coupled Receptor Assay for human Muscarinic, M2 Receptor (AID 2283273)
# How it was run: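 Filter-based radiodetection read bound radioligand 1 h after dosing CHO-derived membrane protein. Single-concentration duplicates (25 uM) first, then concentration-response for actives; signal loss versus DMSO scored.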
# [15] = target: human Histamine 1 Receptor (H1), HRH1 (gene 3269) (UniProt P35367); assay: NVS_GPCR_hH1: NovaScreen (NVS) G Protein-Coupled Receptor Assay for human Histamine 1 Receptor (H1) (AID 2283268)
# How it was run: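 Filter-based scintillation detection of radioligand binding to human H1, 1 h incubation; chemicals screened in duplicate at 25 uM, then concentration-response; signal loss relative to DMSO taken as activity.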
# [16] = target: Muscarinic acetylcholine receptor M1 (Homo sapiens) (UniProt P11229); assay: NVS_GPCR_hM1: NovaScreen (NVS) G Protein-Coupled Receptor Assay for human Muscarinic, M1 Receptor (AID 2283270)
# How it was run: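 Actives from a duplicate 25 uM single-point screen were retested in concentration series. Binding measured as displacement of a radioligand from CHO-derived receptor preparation, 1 h incubation, filtration and scintillation counting, analysed as signal loss against DMSO.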
# [17] = target: Type-1 angiotensin II receptor (Homo sapiens) (UniProt P30556); assay: NVS_GPCR_hAT1: NovaScreen (NVS) G Protein-Coupled Receptor Assay for human Angiotensin II receptor type 1 (AT1) (AID 2283263)
# How it was run: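 Hits from a 25 uM duplicate screen (threshold e.g. 30% inhibition) were run in concentration-response with 50 uM top concentration. Displacement of specific radioligand from KAN-TS membrane preparations measured after 3 h by filter scintillation, DMSO as baseline.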
# Chain of human Dopamine Receptor D2 (DRD2), DRD2 (gene 1813) (P14416 whole entry, looked up): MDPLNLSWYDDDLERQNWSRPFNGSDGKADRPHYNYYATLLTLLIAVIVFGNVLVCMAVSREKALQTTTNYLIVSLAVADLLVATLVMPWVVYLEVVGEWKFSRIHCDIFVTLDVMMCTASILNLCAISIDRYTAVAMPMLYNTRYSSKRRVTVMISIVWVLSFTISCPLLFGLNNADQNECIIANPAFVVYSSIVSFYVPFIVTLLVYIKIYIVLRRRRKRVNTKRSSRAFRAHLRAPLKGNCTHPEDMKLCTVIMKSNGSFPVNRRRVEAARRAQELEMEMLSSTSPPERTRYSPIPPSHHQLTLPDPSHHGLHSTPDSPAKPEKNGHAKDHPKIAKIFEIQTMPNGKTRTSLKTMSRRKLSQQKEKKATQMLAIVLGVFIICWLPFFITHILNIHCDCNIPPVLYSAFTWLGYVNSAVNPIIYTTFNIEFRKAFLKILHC
# Chain of D(1A) dopamine receptor (Homo sapiens) (P21728 whole entry, looked up): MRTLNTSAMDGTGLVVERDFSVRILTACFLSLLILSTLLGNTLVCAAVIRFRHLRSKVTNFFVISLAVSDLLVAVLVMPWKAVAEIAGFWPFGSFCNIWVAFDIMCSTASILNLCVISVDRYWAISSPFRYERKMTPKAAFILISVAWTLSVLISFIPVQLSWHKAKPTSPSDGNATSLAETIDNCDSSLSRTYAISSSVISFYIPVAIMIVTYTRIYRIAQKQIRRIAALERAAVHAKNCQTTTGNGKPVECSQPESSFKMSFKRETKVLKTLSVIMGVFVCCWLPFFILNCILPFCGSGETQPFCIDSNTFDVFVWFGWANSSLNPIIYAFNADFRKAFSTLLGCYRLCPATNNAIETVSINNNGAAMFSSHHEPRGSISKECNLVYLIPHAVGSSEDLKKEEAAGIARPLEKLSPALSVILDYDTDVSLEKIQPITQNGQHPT
# Chain of Muscarinic acetylcholine receptor M5 (Homo sapiens) (P08912 whole entry, looked up): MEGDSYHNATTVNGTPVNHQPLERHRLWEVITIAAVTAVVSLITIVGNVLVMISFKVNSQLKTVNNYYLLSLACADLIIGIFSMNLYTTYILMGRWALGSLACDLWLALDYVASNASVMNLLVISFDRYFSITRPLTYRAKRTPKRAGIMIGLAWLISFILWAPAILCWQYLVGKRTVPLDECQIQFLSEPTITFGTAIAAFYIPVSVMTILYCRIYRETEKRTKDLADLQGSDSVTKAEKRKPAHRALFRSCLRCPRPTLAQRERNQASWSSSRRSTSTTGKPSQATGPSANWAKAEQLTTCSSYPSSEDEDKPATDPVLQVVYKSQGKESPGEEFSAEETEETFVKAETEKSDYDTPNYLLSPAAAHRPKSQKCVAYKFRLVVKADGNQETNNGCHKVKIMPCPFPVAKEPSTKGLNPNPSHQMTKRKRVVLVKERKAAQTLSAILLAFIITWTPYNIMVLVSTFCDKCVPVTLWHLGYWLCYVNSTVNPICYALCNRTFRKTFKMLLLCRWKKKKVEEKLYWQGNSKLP
# Chain of Muscarinic acetylcholine receptor M3 (Homo sapiens) (P20309 whole entry, looked up): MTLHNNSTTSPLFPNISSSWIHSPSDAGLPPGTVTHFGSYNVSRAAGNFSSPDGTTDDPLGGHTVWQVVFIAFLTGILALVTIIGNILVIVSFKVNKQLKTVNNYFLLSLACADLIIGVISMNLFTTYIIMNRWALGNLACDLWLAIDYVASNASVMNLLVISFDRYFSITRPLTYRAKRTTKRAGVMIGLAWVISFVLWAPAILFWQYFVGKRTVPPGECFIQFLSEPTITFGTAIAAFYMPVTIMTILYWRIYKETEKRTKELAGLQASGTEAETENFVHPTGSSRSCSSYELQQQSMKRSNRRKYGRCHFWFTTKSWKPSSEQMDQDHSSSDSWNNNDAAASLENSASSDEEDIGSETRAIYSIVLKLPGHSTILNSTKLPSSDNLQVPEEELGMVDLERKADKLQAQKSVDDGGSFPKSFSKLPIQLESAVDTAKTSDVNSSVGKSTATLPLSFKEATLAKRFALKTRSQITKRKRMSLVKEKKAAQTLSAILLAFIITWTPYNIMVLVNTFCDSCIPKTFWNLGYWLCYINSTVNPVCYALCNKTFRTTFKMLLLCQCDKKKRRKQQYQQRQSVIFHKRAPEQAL
# Chain of human Neurokinin, NK2 Receptor, TACR2 (gene 6865) (P21452 whole entry, looked up): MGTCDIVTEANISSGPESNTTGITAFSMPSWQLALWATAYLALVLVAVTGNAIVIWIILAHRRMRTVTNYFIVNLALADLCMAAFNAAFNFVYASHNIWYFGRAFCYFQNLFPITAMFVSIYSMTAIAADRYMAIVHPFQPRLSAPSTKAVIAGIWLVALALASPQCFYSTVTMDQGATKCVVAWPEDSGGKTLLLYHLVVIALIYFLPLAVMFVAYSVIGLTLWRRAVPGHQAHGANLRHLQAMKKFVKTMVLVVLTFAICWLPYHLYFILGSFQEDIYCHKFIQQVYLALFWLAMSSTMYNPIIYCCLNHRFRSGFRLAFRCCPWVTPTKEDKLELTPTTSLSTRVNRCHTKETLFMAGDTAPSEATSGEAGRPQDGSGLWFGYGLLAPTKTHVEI
# Chain of human Muscarinic, M4 Receptor, CHRM4 (gene 1132) (P08173 whole entry, looked up): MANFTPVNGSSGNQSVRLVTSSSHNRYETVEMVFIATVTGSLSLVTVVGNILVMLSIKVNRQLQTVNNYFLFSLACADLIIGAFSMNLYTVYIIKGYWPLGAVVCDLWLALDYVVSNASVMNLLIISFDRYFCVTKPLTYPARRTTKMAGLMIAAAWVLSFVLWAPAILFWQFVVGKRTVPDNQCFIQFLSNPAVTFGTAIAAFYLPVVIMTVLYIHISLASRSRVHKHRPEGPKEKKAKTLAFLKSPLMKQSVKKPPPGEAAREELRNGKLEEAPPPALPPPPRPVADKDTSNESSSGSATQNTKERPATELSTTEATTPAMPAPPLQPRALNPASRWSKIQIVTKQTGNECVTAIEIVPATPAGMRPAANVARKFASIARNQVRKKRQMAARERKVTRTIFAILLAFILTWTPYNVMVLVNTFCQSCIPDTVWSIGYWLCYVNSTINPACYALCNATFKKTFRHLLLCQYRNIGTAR
# Chain of human Adrenergic, Alpha 2c Receptor (Adra2C), ADRA2C (gene 152) (P18825 whole entry, looked up): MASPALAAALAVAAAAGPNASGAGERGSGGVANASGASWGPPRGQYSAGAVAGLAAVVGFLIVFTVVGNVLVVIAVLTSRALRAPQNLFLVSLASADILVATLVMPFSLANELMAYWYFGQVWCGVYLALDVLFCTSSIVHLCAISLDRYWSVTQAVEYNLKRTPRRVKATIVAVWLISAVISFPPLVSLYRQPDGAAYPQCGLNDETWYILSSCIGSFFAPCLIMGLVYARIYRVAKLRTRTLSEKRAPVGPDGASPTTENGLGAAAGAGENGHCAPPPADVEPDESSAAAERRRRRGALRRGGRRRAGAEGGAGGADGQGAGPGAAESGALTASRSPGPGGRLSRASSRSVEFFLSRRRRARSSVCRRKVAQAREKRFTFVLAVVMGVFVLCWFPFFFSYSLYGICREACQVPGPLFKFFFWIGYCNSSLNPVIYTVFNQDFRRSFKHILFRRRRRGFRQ
# Chain of Beta-2 adrenergic receptor (Homo sapiens) (P07550 whole entry, looked up): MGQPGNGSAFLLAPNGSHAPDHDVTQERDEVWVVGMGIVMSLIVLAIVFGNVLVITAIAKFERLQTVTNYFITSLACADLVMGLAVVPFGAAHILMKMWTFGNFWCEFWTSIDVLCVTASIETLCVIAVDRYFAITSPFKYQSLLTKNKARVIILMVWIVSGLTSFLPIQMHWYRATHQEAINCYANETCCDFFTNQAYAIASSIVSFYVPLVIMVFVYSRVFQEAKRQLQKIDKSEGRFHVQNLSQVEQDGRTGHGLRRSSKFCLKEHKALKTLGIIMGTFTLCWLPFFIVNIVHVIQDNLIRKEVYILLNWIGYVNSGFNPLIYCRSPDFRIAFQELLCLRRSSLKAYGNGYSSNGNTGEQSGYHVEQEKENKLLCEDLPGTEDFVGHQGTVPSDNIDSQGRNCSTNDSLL
# Chain of Muscarinic acetylcholine receptor M2 (Homo sapiens) (P08172 whole entry, looked up): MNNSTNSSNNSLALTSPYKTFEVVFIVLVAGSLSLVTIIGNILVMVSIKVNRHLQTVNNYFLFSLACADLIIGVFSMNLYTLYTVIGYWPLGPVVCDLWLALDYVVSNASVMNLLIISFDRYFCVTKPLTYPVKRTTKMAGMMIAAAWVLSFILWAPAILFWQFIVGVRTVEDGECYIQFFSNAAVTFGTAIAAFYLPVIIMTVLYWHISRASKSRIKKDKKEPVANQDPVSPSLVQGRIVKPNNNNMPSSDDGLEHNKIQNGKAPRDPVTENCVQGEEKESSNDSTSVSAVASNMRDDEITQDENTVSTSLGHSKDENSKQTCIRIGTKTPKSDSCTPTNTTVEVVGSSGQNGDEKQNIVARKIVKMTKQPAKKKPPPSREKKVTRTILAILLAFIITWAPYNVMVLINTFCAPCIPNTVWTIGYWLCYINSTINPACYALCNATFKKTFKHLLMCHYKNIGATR
# Chain of Muscarinic acetylcholine receptor M1 (Homo sapiens) (P11229 whole entry, looked up): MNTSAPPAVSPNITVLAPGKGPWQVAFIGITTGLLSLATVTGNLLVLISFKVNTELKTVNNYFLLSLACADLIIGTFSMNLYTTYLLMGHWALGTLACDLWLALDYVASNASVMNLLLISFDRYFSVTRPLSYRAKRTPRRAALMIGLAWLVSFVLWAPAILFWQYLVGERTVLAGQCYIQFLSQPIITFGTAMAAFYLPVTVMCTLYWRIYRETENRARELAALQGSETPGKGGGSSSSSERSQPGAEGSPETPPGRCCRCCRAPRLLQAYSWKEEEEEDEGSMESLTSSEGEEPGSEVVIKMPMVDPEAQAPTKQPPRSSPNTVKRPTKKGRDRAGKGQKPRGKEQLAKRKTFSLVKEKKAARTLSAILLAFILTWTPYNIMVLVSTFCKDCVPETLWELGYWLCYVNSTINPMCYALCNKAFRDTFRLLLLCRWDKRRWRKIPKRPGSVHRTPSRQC
smiles,measurement,setting,value
NC(=O)N(O)[C@@H]1C=C[C@H](Oc2cccc(Oc3ccc(F)cc3)c2)C1,outcome,[1],inactive
same,outcome,[2],inactive
same,outcome,[3],inactive
same,AC50,[4],25 µM (active)
same,outcome,[5],inactive
same,AC50,[6],25 µM (active)
same,outcome,[7],inactive
same,outcome,[8],inactive
same,AC50,[9],8.13 µM (active)
C#C[C@]1(O)CC[C@H]2[C@@H]3CCC4=CC(=O)CC[C@@H]4[C@H]3CC[C@@]21C,outcome,[10],inactive
same,outcome,[8],inactive
O=C(OCCOCCOC(=O)c1ccccc1)c1ccccc1,outcome,[7],inactive
same,outcome,[8],inactive
Oc1cc2ccccc2c2ccccc12,outcome,[8],inactive
COc1ccc([N+](=O)[O-])cc1N,AC50,[3],7.93 µM (active)
CC(C)(C)c1ccc(O)c(C(C)(C)C)c1,outcome,[11],inactive
CCC(=C(c1ccc(O)cc1)c1ccc(OCCN(C)C)cc1)c1ccccc1,AC50,[12],4.42 µM (active)
same,outcome,[13],inactive
same,AC50,[3],0.647 µM (active)
same,AC50,[4],1.71 µM (active)
same,outcome,[14],inactive
same,AC50,[7],2.52 µM (active)
CCN(CC)CCNc1ccc(CNC=O)c2sc3ccc(OC)cc3c(=O)c12,AC50,[12],14.6 µM (active)
same,AC50,[1],28.3 µM (active)
same,AC50,[3],18.8 µM (active)
same,AC50,[15],7.5 µM (active)
same,AC50,[4],7.31 µM (active)
same,AC50,[16],4.7 µM (active)
same,AC50,[5],8.94 µM (active)
same,AC50,[14],11.7 µM (active)
same,AC50,[6],8.13 µM (active)
same,AC50,[7],7.21 µM (active)
CN1CCC[C@H]1c1cccnc1,outcome,[6],inactive
same,outcome,[7],inactive
CCCCCCCCCCCCCC[N+](C)(C)C,AC50,[4],4.57 µM (active)
same,AC50,[14],1.07 µM (active)
same,AC50,[8],4.81 µM (active)
CCCCCCCCCCCCc1ccccc1S(=O)(=O)O,AC50,[12],7.16 µM (active)
same,AC50,[1],21.7 µM (active)
same,AC50,[17],8.83 µM (active)
same,AC50,[13],9.01 µM (active)
same,AC50,[3],18.5 µM (active)
same,AC50,[15],25.2 µM (active)
same,AC50,[4],6.99 µM (active)
same,AC50,[16],18.4 µM (active)
same,AC50,[5],41 µM (active)
same,AC50,[6],33.5 µM (active)
same,AC50,[7],17.2 µM (active)
same,AC50,[8],38 µM (active)
N#C[C@@H]1CC(F)(F)CN1C(=O)CNC1CC2CCC(C1)N2c1ncccn1 (some centres undefined),AC50,[11],9.53 µM (active)
CCCCCCCC(=O)O,outcome,[16],inactive
same,outcome,[5],inactive
same,outcome,[14],inactive
same,AC50,[6],6.66 µM (active)
